From PubChem BioAssay (Tox21)
Inconclusive results are not listed. Active and inactive are the calls of the source. Unless noted, calls follow the shape of the dose curve; as a rule, active = well fitted curve in the direction sought with a large enough effect in the repeat runs; inconclusive = weak or mixed curves; inactive = no such curve, though single readings can be large; an effect the other way counts as inactive or inconclusive.

How the values were obtained:
[1] = qHTS assay for small molecules that induce genotoxicity in human embryonic kidney cells expressing luciferase-tagged ATAD5 (AID 651632); also: nearly all actives have a fitted effect of over 15% in size
Outline: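 HEK293T cells carrying luciferase-tagged ATAD5 were given compound or DMSO vehicle and incubated 16 hr at 37C, 5% CO2. Luciferase activity was read after 30 min at room temperature with Amplite; a rise signals genotoxic stress.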

[2] = qHTS assay for small molecule agonists of the p53 signaling pathway - cell viability (AID 651633; calls by dose curve; also: nearly all actives have a fitted effect of over 30% in size; also: potency is read from the fitted curve at half-maximal effect)
Outline: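 Viability counter-read: CellTiter-Glo luminescence (30 min, room temperature) in the same p53RE-bla plates. These plates had been exposed to compounds for 16 h at 37 C.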

[3] = qHTS assay for small molecules that induce genotoxicity in human embryonic kidney cells expressing luciferase-tagged ATAD5 - cell viability (AID 651634; calls by dose curve; also: nearly all actives have a fitted effect of over 25% in size; also: potency is read from the fitted curve at half-maximal effect)
Outline: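 HEK293T cells carrying luciferase-tagged ATAD5, 2,000 cells/well, exposed to compound for 15.5 hr at 37C. Viability read as live-cell protease activity by CellTiter-Fluor fluorescence after 30 min at 37C.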

[4] = qHTS assay to test for compound auto fluorescence at 590 nm (red) in HepG2 cells (AID 720674)
Outline: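 Red autofluorescence (Ex/Em 540/590 nm, Rose Bengal sodium equivalents) was measured in HepG2 cells, 2,000 per well in MEM plus 10% FBS, plated overnight at 37 C. Readings were taken 1 hr after adding 23 nL compound or DMSO, at 37 C and 5% CO2.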

[5] = qHTS assay to test for compound auto fluorescence at 535 nm (green) in HepG2 cells (AID 720675)
[6] = qHTS assay to test for compound auto fluorescence at 460 nm (blue) in HEK293 cells (AID 720678)
Outline: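 HEK293, 2,000 cells/well, 10% dialyzed FBS; attach 4-5 hr 37C; pin compound or DMSO; o/n 37C/5% CO2; fluorescence 405/460 nm; triamterene-equivalent units.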

[7] = qHTS assay to test for compound auto fluorescence at 590 nm (red) in HEK293 cells (AID 720679)
Outline: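 Intensity at 540nm excitation and 590nm emission is reported as Rose Bengal sodium-equivalent autofluorescence. Measurements followed overnight exposure (37C, 5% CO2) of HEK293 cells, 2,000 per well, to 23 nL compound.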

[8] = qHTS assay to test for compound auto fluorescence at 535 nm (green) in HEK293 cells (AID 720680)
[9] = qHTS assay to test for compound auto fluorescence at 460 nm (blue) in HEK293 cell free culture (AID 720681)
Outline: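 Blue fluorescence (Ex 405/Em 460 nm, triamterene-equivalent) was read immediately after pin transfer of compound or DMSO into medium (DMEM, 10% FBS) without cells.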

[10] = qHTS assay to test for compound auto fluorescence at 535 nm (green) in HEK293 cell free culture (AID 720682)
Outline: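 Read-out: 485/535 nm fluorescence intensity, calibrated against fluorescein. Medium only (DMEM + 10% FBS, no cells); test compound or DMSO vehicle added by pintool before plate reading.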

[11] = qHTS assay to test for compound auto fluorescence at 590 nm (red) in HEK293 cell free culture (AID 720683)
Outline: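 Red-channel autofluorescence of compounds in culture medium (DMEM, 10% FBS), no cells, measured at 540/590 nm. Rose Bengal sodium is the reference fluorophore for equivalence.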

[12] = qHTS assay to test for compound auto fluorescence at 590 nm (red) in HepG2 cell free culture (AID 720684)
Outline: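 Plate contents were MEM with 10% FBS plus test compound or DMSO, no cells. Fluorescence was recorded with 540 nm excitation and 590 nm emission.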

[13] = qHTS assay to test for compound auto fluorescence at 460 nm (blue) in HepG2 cell free culture (AID 720685)
Outline: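 Compound (23 nL) or DMSO pinned into cell-free MEM with 10% FBS; blue fluorescence read at 405/460 nm excitation/emission, expressed as auto-fluorescence equivalency to triamterene.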

[14] = qHTS assay to test for compound auto fluorescence at 535 nm (green) in HepG2 cell free culture (AID 720686)
[15] = qHTS assay to test for compound auto fluorescence at 460 nm (blue) in HepG2 cells (AID 720687)
Outline: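 Blue-channel autofluorescence (Ex/Em 405/460 nm, triamterene-equivalent) was measured after 1 hr compound exposure at 37 C, 5% CO2. Cells were HepG2, plated overnight at 37 C in MEM plus 10% FBS.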

[16] = biological target: Glucocorticoid receptor (Homo sapiens) (UniProt P04150); experiment: qHTS assay to identify small molecule agonists of the glucocorticoid receptor (GR) signaling pathway (AID 720691; active = well fitted activation curve with a large enough effect in the signal ratio in the repeat runs, not every such curve was filed as active; the % refers to the signal ratio)
Outline: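 GR-bla HeLa cells carrying a GRE-driven beta-lactamase reporter, exposed to compounds for 18 h at 37 C. Reporter activation read as fluorescence after 2 h with LiveBLAzer B/G FRET substrate at room temperature.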

[17] = qHTS assay for small molecule disruptors of the mitochondrial membrane potential - cell viability (AID 720634; calls by dose curve; also: nearly all actives have a fitted effect of over 20% in size; also: potency is read from the fitted curve at half-maximal effect)
Outline: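 HepG2 cells, 2,000 per well, attached overnight, then treated 1 hr at 37 C, 5% CO2. Viability read as ATP by CellTiter-Glo luminescence after 30 min at room temperature. Read in the same wells as the m-MPI membrane-potential dye assay.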

[18] = qHTS assay for small molecule disruptors of the mitochondrial membrane potential (AID 720635); also: potency is read from the fitted curve at half-maximal effect
Outline: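 Mitochondrial membrane potential tracked with Mito-MPS dye, red aggregates (ex 540/em 590 nm) against green monomers (ex 490/em 535 nm). Compound treatment 1 hr at 37C, dye 30 min in HepG2.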

[19] = biological target: Glucocorticoid receptor (Homo sapiens) (UniProt P04150); experiment: qHTS assay to identify small molecule antagonists of the glucocorticoid receptor (GR) signaling pathway (AID 720692; active = well fitted inhibition curve with a large enough effect in the signal ratio in the repeat runs, not every such curve was filed as active; the % refers to the signal ratio; also: potency is read from the fitted curve at half-maximal effect)
Outline: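 GR-bla HeLa cells carrying a GRE-driven beta-lactamase reporter received compound after 4 h plating, then dexamethasone (5 nM final). After 18 h at 37C, the FRET substrate was loaded for 2 h at room temperature and fluorescence read.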

Measured: Potency

Glucocorticoid receptor (Homo sapiens), sequence (P04150 whole entry, looked up): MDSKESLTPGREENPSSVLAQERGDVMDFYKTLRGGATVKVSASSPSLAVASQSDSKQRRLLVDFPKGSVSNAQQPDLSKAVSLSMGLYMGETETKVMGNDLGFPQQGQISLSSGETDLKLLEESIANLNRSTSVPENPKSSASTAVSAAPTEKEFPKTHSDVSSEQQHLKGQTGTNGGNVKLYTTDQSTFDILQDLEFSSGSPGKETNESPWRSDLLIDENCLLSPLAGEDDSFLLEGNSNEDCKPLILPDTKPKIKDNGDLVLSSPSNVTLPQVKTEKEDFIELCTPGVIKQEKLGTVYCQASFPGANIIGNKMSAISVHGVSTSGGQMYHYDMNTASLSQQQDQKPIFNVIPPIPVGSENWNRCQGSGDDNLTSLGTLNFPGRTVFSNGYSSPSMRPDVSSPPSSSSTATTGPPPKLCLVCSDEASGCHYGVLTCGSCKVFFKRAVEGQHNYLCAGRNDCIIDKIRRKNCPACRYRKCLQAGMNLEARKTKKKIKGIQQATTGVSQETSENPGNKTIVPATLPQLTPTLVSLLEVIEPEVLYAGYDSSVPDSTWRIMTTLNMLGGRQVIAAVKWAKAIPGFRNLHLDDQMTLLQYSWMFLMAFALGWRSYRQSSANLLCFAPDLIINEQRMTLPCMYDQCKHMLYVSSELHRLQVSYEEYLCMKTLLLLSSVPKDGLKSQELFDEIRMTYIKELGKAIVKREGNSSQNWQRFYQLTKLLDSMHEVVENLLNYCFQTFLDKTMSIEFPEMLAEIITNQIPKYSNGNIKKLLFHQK

COP(=S)(OC)Oc1cc(Cl)c(I)cc1Cl
inactive: [1] | [2] | [3] | [4] | [5] | [6] | [7] | [8] | [9] | [10] | [11] | [12] | [13] | [14] | [15] | [16]

COc1nn(CSP(=S)(OC)OC)c(=O)s1
inactive: [1] | [2] | [3] | [17] | [5] | [6] | [7] | [8] | [9] | [10] | [11] | [12] | [13] | [14] | [16]

O=S1OC[C@@H]2[C@H](CO1)[C@]1(Cl)C(Cl)=C(Cl)[C@@]2(Cl)C1(Cl)Cl (some centres undefined)
active: [2] 61.1 µM
inactive: [1] | [3] | [4] | [5] | [6] | [7] | [8] | [9] | [10] | [11] | [12] | [13] | [14] | [15] | [16]

COC(C)(C)CCC[C@H](C)C/C=C/C(C)=C/C(=O)OC(C)C
active: [2] 61.1 µM | [18] 30.6 µM
inactive: [1] | [3] | [5] | [6] | [7] | [8] | [9] | [10] | [11] | [12] | [13] | [14]

COC(=O)C(C)N(C(=O)Cc1ccccc1)c1c(C)cccc1C (centres undefined)
inactive: [1] | [2] | [3] | [4] | [5] | [6] | [7] | [8] | [9] | [10] | [11] | [12] | [13] | [14] | [15]

COP(=S)(Oc1cc(Cl)c(Br)cc1Cl)c1ccccc1 (centres undefined)
inactive: [1] | [3] | [4] | [5] | [6] | [7] | [9] | [10] | [11] | [12] | [13] | [14] | [15] | [16]
active: [17] 48.6 µM | [18] 48.6 µM

CC(C)N(C(=O)COc1nnc(C(F)(F)F)s1)c1ccc(F)cc1
inactive: [1] | [2] | [3] | [5] | [6] | [7] | [8] | [9] | [10] | [11] | [12] | [13] | [14] | [15]
active: [19] 49 µM

CCCN(CCC)c1c([N+](=O)[O-])cc(S(C)(=O)=O)cc1[N+](=O)[O-]
inactive: [1] | [2] | [3] | [4] | [5] | [6] | [7] | [8] | [9] | [10] | [11] | [12] | [13] | [14] | [15] | [16] | [19]

O=[N+]([O-])c1cc(C(F)(F)F)cc([N+](=O)[O-])c1Cl
inactive: [1] | [2] | [4] | [5] | [6] | [7] | [9] | [10] | [11] | [12] | [13] | [14] | [15] | [16] | [19]

CC(O)(CS(=O)(=O)c1ccc(F)cc1)C(=O)Nc1ccc(C#N)c(C(F)(F)F)c1 (centres undefined)
inactive: [1] | [2] | [3] | [4] | [5] | [6] | [7] | [8] | [9] | [10] | [11] | [12] | [13] | [14] | [15] | [16]

O=C(OC1CCCCC1)c1ccccc1C(=O)OC1CCCCC1
active: [18] 28.8 µM
inactive: [1] | [2] | [3] | [4] | [5] | [6] | [7] | [8] | [9] | [10] | [11] | [12] | [13] | [14] | [15]

O=C1CN=C(c2ccccc2)c2cc(Cl)ccc2N1CC1CC1
inactive: [1] | [3] | [17] | [4] | [5] | [6] | [7] | [8] | [10] | [11] | [12] | [13] | [15] | [16]
active: [18] 51 µM | [19] 45.8 µM

O=C(NC(=O)c1c(F)cccc1F)Nc1cc(Cl)c(Oc2ncc(C(F)(F)F)cc2Cl)c(Cl)c1
active: [2] 7.37 µM
inactive: [1] | [3] | [4] | [5] | [6] | [7] | [9] | [10] | [11] | [12] | [13] | [14] | [15] | [16]

CCc1ccc(C(=O)NN(C(=O)c2cc(C)cc(C)c2)C(C)(C)C)cc1
active: [3] 0.486 µM
inactive: [1] | [2] | [4] | [5] | [6] | [7] | [9] | [10] | [11] | [12] | [13] | [14] | [16]

CS/C(C)=N/OC(=O)N(C)SN(C)C(=O)O/N=C(\C)SC
inactive: [1] | [2] | [17] | [18] | [4] | [5] | [6] | [7] | [8] | [9] | [10] | [11] | [12] | [13] | [14] | [15] | [16]

O=C(N[C@H](c1ccccc1)[C@@H]1CN2CCC1CC2)c1c(Cl)ccc(C(F)(F)F)c1Cl
active: [18] 43.9 µM
inactive: [1] | [2] | [3] | [4] | [5] | [6] | [7] | [9] | [10] | [11] | [12] | [13] | [14] | [15] | [16] | [19]

CCCC(Cn1cncn1)c1ccc(Cl)cc1Cl (centres undefined)
active: [19] 49 µM
inactive: [1] | [2] | [3] | [4] | [5] | [6] | [7] | [8] | [10] | [11] | [12] | [13] | [14] | [15]

CCOP(=S)(OCC)SCSCC
inactive: [2] | [3] | [17] | [5] | [6] | [8] | [9] | [10] | [11] | [12] | [13] | [14] | [15]

Clc1cc(C(Cl)(Cl)Cl)cnc1Cl
inactive: [2] | [3] | [17] | [4] | [5] | [6] | [7] | [10] | [11] | [12] | [13] | [14] | [15]

C/C=C/C=O
inactive: [2] | [3] | [4] | [5] | [6] | [7] | [8] | [9] | [10] | [11] | [12] | [13] | [14] | [15] | [16] | [19]

CCOP(=O)(OCC)Oc1ccc([N+](=O)[O-])cc1
inactive: [2] | [3] | [17] | [18] | [4] | [5] | [6] | [7] | [9] | [10] | [11] | [12] | [13] | [15]

CC1(C)CCC(Cc2ccc(Cl)cc2)C1(O)Cn1cncn1 (centres undefined)
active: [17] 54.5 µM | [18] 54.5 µM
inactive: [1] | [5] | [6] | [8] | [9] | [10] | [11] | [12] | [13] | [14]

COC(=O)C(Br)CBr (centres undefined)
inactive: [2] | [3] | [17] | [4] | [5] | [6] | [7] | [8] | [9] | [10] | [11] | [12] | [13] | [16] | [19]

COCCOCCO
inactive: [3] | [17] | [4] | [5] | [6] | [7] | [8] | [9] | [10] | [11] | [12] | [13] | [14]

C=COC(C)=O
inactive: [2] | [3] | [17] | [4] | [5] | [6] | [7] | [9] | [10] | [11] | [12] | [13] | [14]
